Measurements reported in PubChem BioAssay (NCI).
This is part of a sample that, as a whole, favours compounds with a hit. Of some 83,000 tested, about 20% had one in any assay.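 Single-concentration screen, 48 h exposure, 96-well plates. Endpoint: percent growth. Below 10 = active.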 Values without a mark were called inactive. The source made the active and inactive calls.

Each molecule was assayed on MDA-MB-468 breast (assay: NCI-60 one-dose screen, 48 h (100 = growth as untreated, 0 = no growth, -100 = all killed)). Conditions: 10 µM unless noted.
With `CCN1C(=O)N(CC)C2C1NN=c1s/c(=C\c3cnc(C)n3C)c(=O)n12` (stereo not given) the growth was -12.2% (active).
For `CCCCS(=O)(=O)c1cc(Nc2ccc(O)c3c2C(=O)c2ccccc2C3=O)ccc1C`, the growth was 76.4%.
In the case of `CCOC(=O)C1=C(c2ccccc2)N=C2N(c3ccccc3)N=C(C(C)=O)N2C1c1ccc(Br)cc1` (stereo not given), the growth is reported as 99.3%.
`Cc1nc2cccc(NCCCCC(=O)NO)c2c(=O)n1-c1ccccc1` was tested, and the growth was 54.6%.
Work on `CCOC(=O)c1ccc(N(CCC(=O)O)C(C)=O)cc1` yielded a growth of 99.9%.
`O=C(N/N=C/c1ccco1)c1[nH]c2ccc(Br)cc2c1-c1ccccc1` gave a growth of 14.9%.
`NC/C(=C/F)COc1ccc2nc(NCc3cccnc3)oc2c1` showed a growth of 107%.
In the case of `Cc1nc(N=C(N)N)nc2ccc3ccccc3c12`, the growth is reported as -55.8% (active).
With `CC(=O)c1ccc(C)c(N)c1` the growth was 104%.
With `O=C(NNc1nc2cc(F)ccc2n2c(CN3CCC(O)C3)ccc12)c1cnccn1` (stereo not given) the growth was -17.3% (active).
In the case of `CC1=CC(=O)c2ccccc2C1=O`, the growth is reported as 111%.
Work on `C=CC[C@]1(O)CC[C@H]2[C@@H]3CCc4cc(O)ccc4[C@H]3CC[C@@]21C` yielded a growth of 87.4%.
`CCCCOc1ccc(NC(=O)n2nc(N=NN(C)C)c3ccc(Cl)cc32)cc1` gave a growth of 97.9%.
Molecule `Oc1ccccc1C=Nc1ccc(N2CCN(c3ccccc3)CC2)cc1` has a growth of 108%.
For `COC(=O)CCCCCCCCC(C)c1ccc(C(C)=O)cc1` (stereo not given), the growth was 110%.
`Clc1cccc(/C=N/Nc2nc(N/N=C/c3cccc(Cl)c3Cl)nc(N3CCCCC3)n2)c1Cl` showed a growth of 92.8%.
In the case of `COc1cc(C(=O)c2cc(C)c3[nH]c4ccc(C)cc4c3c2C)cc(OC)c1OC`, the growth is reported as -20.1% (active).
With `C=C1C(=O)O[C@H]2[C@H]1CC/C(COC(=O)C(=O)c1c[nH]c3ccc(Cl)cc13)=C\CC[C@@]1(C)O[C@@H]21` the growth was -67.3% (active).
For `c1cc(NCCc2ccncc2)nc(-n2cnc3ccccc32)c1`, the growth was 95%.
Work on `COC(=O)C1=C(C)NC(C)=C(C(=O)OC)C(N2C(=O)CCC2=O)C1` (stereo not given) yielded a growth of 63.4%.
`Nc1ccc2c(c1)C1(CCC2)NC(=O)NC1=O` (stereo not given) gave a growth of 97.4%.
In the case of `O=C(CC1(O)C(=O)Nc2ccc(Br)cc21)c1ccc(Cl)cc1` (stereo not given), the growth is reported as 100%.
In the case of `Nc1nc2ccccc2c2c(=O)c3cc(F)ccc3sc12`, the growth is reported as -27.2% (active).
For `CCCCCCCCCCCCCCCCCCOc1ccccc1CC(=O)OCC[N+]1(C)CCCC1`, the growth was -23.8% (active).
`O=C(O)CCC(=O)OC[C@@H](NC(=O)C(Cl)Cl)[C@H](O)c1ccc([N+](=O)[O-])cc1` gave a growth of 95.5%.
With `OCCn1cc(-c2nc(-c3c[nH]c4ncccc34)cs2)c2cc(F)ccc21` the growth was -11.1% (active).
With `Nc1c2c(nc3ccc(Cl)cc13)CC(c1ccc(O)cc1)CC2=O` (stereo not given) the growth was 18%.
`O=C(Cn1cc(COc2ncnc3c2cnn3-c2ccccc2)nn1)Nc1cccc2ccccc12` gave a growth of 86.5%.
`Cc1cn2c(/C=C3/C(=O)Nc4c3ccc3ccccc43)c(C(F)(F)F)nc2s1` was tested, and the growth was 7.93% (active).
In the case of `O=C(NNc1ccccc1)c1ncc[nH]1`, the growth is reported as 75.6%.
With `COc1ncnc2[nH]cc(CN3CCN(c4ccc(F)cc4)CC3)c12` the growth was 108%.
In the case of `Clc1cc(Cl)cc(Nc2ccc3c(OCCCN4CCOCC4)cccc3n2)c1`, the growth is reported as 20.6%.
For `Nc1cccc2c1CN(C1CCC(=O)NC1=O)C2=O` (stereo not given), the growth was 84%.
Work on `CCOC(=O)Nc1nn[nH]n1` yielded a growth of 101%.
In the case of `CC1(C)CC[C@]2(C(=O)O)CC[C@]3(C)C(=CC[C@@H]4[C@@]5(C)CC[C@H](NOCCCN)C(C)(C)[C@@H]5CC[C@]43C)[C@@H]2C1`, the growth is reported as -45.6% (active).
Molecule `C[C@@H]1C(=O)N(C[C@H](Cc2ccccc2)NC(=O)OCc2ccccc2)[C@]1(Cc1ccccc1)C(=O)OCc1ccccc1` has a growth of 24.6%.
`CCOC(=O)c1nc(Nc2ccc(NC(=O)Nc3ccc(F)cc3)cc2)c2ccccc2n1` was tested, and the growth was 80.3%.
In the case of `CNC(=O)c1c(NC(=O)c2ccc(C(C)C)cc2)sc2c1CCC(=O)C2`, the growth is reported as -28.4% (active).
With `COc1nc2c(c(=O)n1C)CN(c1ccccc1)C(=O)C(C)N2` (stereo not given) the growth was 86.3%.
Work on `C=C(C)[C@@H]1CC[C@]2(/C=N/Nc3ccncc3)CC[C@]3(C)[C@H](CC[C@@H]4[C@@]5(C)CCCNC(C)(C)[C@@H]5CC[C@]43C)[C@@H]12` yielded a growth of 83.7%.
